# Inconclusive results are not listed. Active and inactive are the calls of the source. Calls come from the whole dose curve; as a rule, active = well fitted curve in the direction sought with a large enough effect; inconclusive = small, poorly fitted or top-dose-only effect, or another doubt; inactive = no such curve, though single readings can be large; an effect the other way counts as inactive or inconclusive.
# What was measured:
# [1] = qHTS Screen of the MIPE 4.0 Collection Against Ewings Sarcoma (TC71) (AID 1259253); note: potency is the fitted concentration of half-maximal effect; nearly all actives have a fitted effect of over 40% in size
# Procedure, shortened: (§1)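 Compound titrations go onto adherent log-phase cells 4 h after seeding, incubate 48 h at 37C, then CellTiter-Glo luminescence reports viability relative to DMSO and cell-free controls.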
# [2] = qHTS Screen of the MIPE 4.0 Collection Against Ewings Sarcoma (EW8) (AID 1259255); note: potency is the fitted concentration of half-maximal effect; nearly all actives have a fitted effect of over 35% in size
# Procedure, shortened: as §1
# [3] = qHTS Screen of the MIPE 4.0 Collection Against Ewings Sarcoma (RDES) (AID 1259252); note: nearly all actives have a fitted effect of over 35% in size; note: potency is the fitted concentration of half-maximal effect
# Procedure, shortened: as §1
# [4] = qHTS Screen of the MIPE 4.0 Collection Against Ewings Sarcoma (TC32) (AID 1259256); note: nearly all actives have a fitted effect of over 45% in size; note: potency is the fitted concentration of half-maximal effect
# Procedure, shortened: as §1
# [5] = Identifying Small Molecule Inhibitors of Pancreatic Cancer Stem Cells (SN12C, Adherent) (AID 1259358);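 note: cell survival measured after 48 h of compound exposure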
# Procedure, shortened: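 Viability is scored by CellTiter-Glo luminescence 48 h after dosing, expressed as percent activity against vehicle and no-cell references. Spheroid formats rely on cells cultured 14 days in stem cell media beforehand.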
# [6] = Identifying Small Molecule Inhibitors of Pancreatic Cancer Stem Cells (A2780, Spheroid) (AID 1259357); settings: Potency: A2780 spheroid viability;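 note: spheroids pre-formed over 14 days in stem cell medium on hydrogel; compound exposure lasted 48 h before the ATP luminescence read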
# Procedure, shortened: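 After a 4 h attachment period, compounds were pinned into wells and cultures held 48 h under standard incubator conditions. Viability was then measured as CellTiter-Glo luminescence following 10 min at room temperature.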
# [7] = qHTS assay to identify small molecule inhibitors of chordoma cells - UCH-1 (AID 1259355); note: nearly all actives have a fitted effect of over 55% in size
# Procedure, shortened: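 Luminescent ATP read-out (CellTiter-Glo, 30min at room temperature) measured viability of UCH-1 cells exposed for 48hr to test drugs at 15 concentrations, co-dosed with a five-agent combination of auranofin, camptothecin, doxorubicin, rubitecan and topotecan.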
# [8] = qHTS assay to identify small molecule inhibitors of chordoma cells - UCH-2 (AID 1259356); note: series mostly up to about 46 µM
smiles,measurement,setting,value
CC(C)(N)C(=O)N[C@H](COCc1ccccc1)C(=O)N1CCC2(CC1)CN(S(C)(=O)=O)c1ccccc12,Potency,[1],29.6 µM (active)
same,Potency,[2],20.9 µM (active)
COc1nc(-c2ccc3c(c2)OCO3)n(-c2ccc(NC(=O)CSc3ccccc3)cc2)n1,Potency,[1],20.9 µM (active)
OC[C@H](Cc1ccccc1)Nc1nc(Oc2ccc3c(c2)CCC3)nc2c1ncn2Cc1ccc(-c2ccccc2)cc1,Potency,[3],14.8 µM (active)
same,Potency,[4],6.62 µM (active)
same,Potency,[5],inactive
O=C(O)c1ccc(-c2c[nH]c3ccc(-c4ccccc4)cc23)cc1C1CCCC1,Potency,[6],inactive
NCCc1ccc(O)c(O)c1,Potency,[1],16.6 µM (active)
same,Potency,[2],16.6 µM (active)
same,Potency,[4],1.66 µM (active)
same,Potency,[7],inactive
same,outcome,[8],inactive
COc1ccccc1-c1cccc(-c2c(O)c3cc(C#N)c(Cl)cc3[nH]c2=O)c1,Potency,[3],inactive
same,Potency,[4],inactive
COc1ccc(C2=N[C@H](c3ccc(Cl)cc3)[C@H](c3ccc(Cl)cc3)N2C(=O)N2CCNC(=O)C2)c(OC(C)C)c1,Potency,[1],16.6 µM (active)
same,Potency,[2],5.26 µM (active)
same,Potency,[4],16.6 µM (active)
c1ccc(-c2nn3c(c2-c2ccnc4cc(OCCN5CCOCC5)ccc24)CCC3)nc1,Potency,[1],18.7 µM (active)
O=C(Nc1ccc(F)c(C(F)(F)F)c1)Nc1nnc(-c2ccncc2)s1,Potency,[5],inactive
COc1cc(F)c(F)c(Nc2ccc(I)cc2F)c1NS(=O)(=O)C1(C[C@H](O)CO)CC1,Potency,[3],20.9 µM (active)
same,Potency,[1],16.6 µM (active)
same,Potency,[4],11.8 µM (active)
same,Potency,[6],inactive
C[C@@H]1C[C@H]2[C@@H]3CCC4=CC(=O)C=C[C@]4(C)C3(F)[C@@H](O)C[C@]2(C)[C@@]1(O)C(=O)CO (stereo not given in full),Potency,[6],inactive
same,Potency,[5],inactive

# Source: PubChem BioAssay (NCATS)
